Records with an inconclusive call do not appear. Activity calls are given as the source filed them. Rule for the calls, unless noted: active = hit-call score of the fitted dose curve at least 0.9, where 1 is the maximum; inactive = score below 0.9.

The nature of assay [1]: ATG_Hpa5_TRANS: Attagene TRANS-FACTORIAL HepG2 Assay for human GAL4-Hpa5 Hepatocyte Transcription Factor Basal Promoter (AID 2282975; active = hit-call score of the fitted dose curve at least 0.9, where 1 is the maximum;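 note: hits are increases in reporter mRNA over DMSO baseline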). As to conditions: HepG2 Attagene GAL4-Hpa5 transcription reporter. The gist of the method:
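Gain-of-signal versus DMSO is fitted for reporter mRNA quantified by RT-PCR and capillary electrophoresis after 24 h exposure. This endpoint is an internal background marker in transiently transfected HepG2 cells carrying GAL4-UAS reporter units.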

Assay [2] in a line: ATG_GAL4_TRANS: Attagene TRANS-FACTORIAL HepG2 Assay for GAL4 (Internal Marker) (AID 2282976; active = hit-call score of the fitted dose curve at least 0.9, where 1 is the maximum). To be noted: HepG2 Attagene TRANS GAL4 internal marker reporter. In outline: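 Fluorescence from capillary electrophoresis of labelled RT-PCR products quantifies reporter mRNA induction after 24 h dosing of HepG2 cells carrying transfected GAL4-UAS reporter transcription units. Vehicle DMSO serves as baseline.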

Assay [3] deals with Oxysterols receptor LXR-alpha (Homo sapiens) (UniProt Q13133). Put plainly: ATG_LXRa_TRANS: Attagene TRANS-FACTORIAL HepG2 Assay for human Liver X Receptor alpha (LXRa) (AID 2282980; active = hit-call score of the fitted dose curve at least 0.9, where 1 is the maximum). As to conditions: HepG2 Attagene TRANS reporter, LXRa transactivation. In outline:
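Transient HepG2 transfectants, 24 h dosing, RT-PCR/CE mRNA reporter quantitation; gain-of-signal vs DMSO.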

The target in assay [4] is Oxysterols receptor LXR-beta (Homo sapiens) (UniProt P55055). Description: ATG_LXRb_TRANS: Attagene TRANS-FACTORIAL HepG2 Assay for human Liver X Receptor beta (LXRb) (AID 2282981; active = hit-call score of the fitted dose curve at least 0.9, where 1 is the maximum). To be noted: HepG2 Attagene TRANS GAL4-LXRb reporter, mRNA. The gist of the method:
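Readout: fluorescent reporter mRNA fragments resolved by capillary electrophoresis after RT-PCR. System: transiently transfected human HepG2, exogenous LXRb-Gal4 chimera driving GAL4-UAS reporter, 24 h dosing. Activity fitted upward against DMSO baseline.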

Assay [5] deals with Nuclear receptor subfamily 4 group A member 2 (Homo sapiens) (UniProt P43354). Description: ATG_NURR1_TRANS: Attagene TRANS-FACTORIAL HepG2 Assay for human Nuclear Receptor Related Protein 1 (NURR1) (AID 2282985; active = hit-call score of the fitted dose curve at least 0.9, where 1 is the maximum). To be noted: HepG2 Attagene TRANS reporter, mRNA readout. The gist of the method: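 Read-out: reporter mRNA induction by RT-PCR plus capillary electrophoresis with fluorescence detection, after 24 h dosing of transfected HepG2 cells. Exogenous NR-Gal4 chimera activity drives GAL4-UAS reporter; activity fitted upward versus DMSO.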
Sequence of Nuclear receptor subfamily 4 group A member 2 (Homo sapiens) (P43354 whole entry, looked up, the tested form may be a part): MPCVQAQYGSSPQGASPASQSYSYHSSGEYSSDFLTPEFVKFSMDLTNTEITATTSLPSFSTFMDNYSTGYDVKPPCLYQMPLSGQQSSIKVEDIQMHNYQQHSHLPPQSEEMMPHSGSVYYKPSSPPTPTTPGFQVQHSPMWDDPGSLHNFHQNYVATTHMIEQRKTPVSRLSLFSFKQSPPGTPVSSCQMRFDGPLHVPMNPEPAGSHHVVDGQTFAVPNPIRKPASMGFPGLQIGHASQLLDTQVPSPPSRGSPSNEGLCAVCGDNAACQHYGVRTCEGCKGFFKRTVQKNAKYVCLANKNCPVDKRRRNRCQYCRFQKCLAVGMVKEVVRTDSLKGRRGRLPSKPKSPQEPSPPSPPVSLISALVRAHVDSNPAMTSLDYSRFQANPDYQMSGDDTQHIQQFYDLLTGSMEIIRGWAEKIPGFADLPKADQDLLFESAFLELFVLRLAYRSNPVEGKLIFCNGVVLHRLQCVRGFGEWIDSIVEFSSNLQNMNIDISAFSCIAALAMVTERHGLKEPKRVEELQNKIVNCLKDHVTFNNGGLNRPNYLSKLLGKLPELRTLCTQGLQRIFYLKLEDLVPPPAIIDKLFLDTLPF

Assay [6] concerns the target Transcriptional activator Myb (Homo sapiens) (UniProt P10242). Description: ATG_Myb_CIS: Attagene CIS-FACTORIAL HepG2 Assay for human Myeloblastosis (Myb) Proto-Oncogene Transcription Factor (AID 2282986). As to conditions: HepG2 Attagene CIS-FACTORIAL Myb reporter transcription; actives raise or lower the signal. The gist of the method:
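Steps: transfect HepG2 with cis-regulated reporter units; dose with chemical for 24 h; isolate RNA, reverse-transcribe, PCR-amplify and FAM-label reporter sequences; digest with HpaI; resolve by capillary electrophoresis. Activity fitted in both directions relative to DMSO.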

Assay [7] concerns the target Nuclear respiratory factor 1 (Homo sapiens) (UniProt Q16656). Description: ATG_NRF1_CIS: Attagene CIS-FACTORIAL HepG2 Assay for human Nuclear Respiratory Factor 1 (NRF1) Orphan Gene (AID 2282987). To be noted: HepG2 NRF1 cis-element reporter, Attagene multiplex; actives raise or lower the signal. In outline: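 Fluorescence intensity of labelled reporter cDNA fragments, resolved by capillary electrophoresis, served as readout for NRF1 cis-element activity. Transiently transfected HepG2 cells were dosed for 24 hours; activity in either direction was fitted against DMSO negative control.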

Assay [8] is described as follows: ATG_NFI_CIS: Attagene CIS-FACTORIAL HepG2 Assay for human Nuclear Factor I (NFI) (AID 2282989). To be noted: HepG2 cis-regulatory reporter, NFI response element transcription; actives raise or lower the signal. The gist of the method:
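Reporter transcripts were measured by RT-PCR with fluorescent primer extension and capillary electrophoresis 24 h post-treatment. HepG2 cells carried transiently transfected cis-regulated reporter constructs reporting endogenous factor activity; gain or loss fitted against DMSO baseline.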

Assay [9] concerns the target Myc proto-oncogene protein (Homo sapiens) (UniProt P01106). Put plainly: ATG_Myc_CIS: Attagene CIS-FACTORIAL HepG2 Assay for human Myelocytomatosis (Myc) Proto-Oncogene Transcription Factor (AID 2282990). To be noted: HepG2, Attagene cis-reporter transcription factor activity; actives raise or lower the signal. The gist of the method: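 Transiently transfected HepG2 cells bearing cis-promoter reporter units for endogenous transcription factors; 24 h exposure. Reporter mRNA measured by RT-PCR, 6-FAM primer extension, HpaI cut and capillary electrophoresis; bidirectional fit relative to DMSO.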

Assay [10] is described as follows: ATG_NF_kB_CIS: Attagene CIS-FACTORIAL HepG2 Assay for human Nuclear Factor Kappa B (NF-kB) (AID 2282991). To be noted: HepG2 Attagene cis-factorial NF-kB reporter mRNA; actives raise or lower the signal. In outline:
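Endogenous transcription factor activity in HepG2 was captured via cis-regulated reporter constructs; after 24 h dosing, reporter mRNA was reverse-transcribed, amplified, fluorescently labelled and sized by capillary electrophoresis, with activity fitted bidirectionally relative to DMSO.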

A short description of assay [11]: ATG_NRF2_ARE_CIS: Attagene CIS-FACTORIAL HepG2 Assay for human Nuclear Factor Erythroid 2 Related Factor 2 (NFR2) response to Antioxidant Response Elements (ARE) (AID 2282992).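 For AC50: reporter mRNA level measured by RT-PCR and capillary electrophoresis fluorescence.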 To be noted: HepG2 Attagene ARE/NRF2 reporter, transcription factor activity; actives raise or lower the signal. The gist of the method:
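Fluorescence intensity of reporter-specific cDNA fragments, separated by capillary electrophoresis, reflects mRNA induction in transfected HepG2 cells at 24 h. Activity is fitted bidirectionally, DMSO serving as baseline.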

A short description of assay [12]: ATG_Oct_MLP_CIS: Attagene CIS-FACTORIAL HepG2 Assay for human Octamer-Binding Transcription Factor (Oct) (AID 2282993). As to conditions: HepG2 Attagene cis-factorial Oct reporter, mRNA; actives raise or lower the signal. In outline: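 Readout is reporter transcript level from RT-PCR with fluorescent primer extension and capillary electrophoresis, fitted in both directions against DMSO. Transfected HepG2 reporter units report endogenous factor activity after 24 h dosing.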

The target in assay [13] is Cellular tumor antigen p53 (Homo sapiens) (UniProt P04637). Description: ATG_p53_CIS: Attagene CIS-FACTORIAL HepG2 Assay for human p53 Transcription Factor (AID 2282994). To be noted: HepG2 p53 cis-element reporter, Attagene mRNA; actives raise or lower the signal. In outline: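 Transiently transfected HepG2 (multiple cis reporter transcription units); exposure 24 h; reporter RNA via RT-PCR, 6-FAM extension, 2 h HpaI digest at 37 C, CE detection; DMSO baseline.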
Sequence of Cellular tumor antigen p53 (Homo sapiens) (P04637 whole entry, looked up): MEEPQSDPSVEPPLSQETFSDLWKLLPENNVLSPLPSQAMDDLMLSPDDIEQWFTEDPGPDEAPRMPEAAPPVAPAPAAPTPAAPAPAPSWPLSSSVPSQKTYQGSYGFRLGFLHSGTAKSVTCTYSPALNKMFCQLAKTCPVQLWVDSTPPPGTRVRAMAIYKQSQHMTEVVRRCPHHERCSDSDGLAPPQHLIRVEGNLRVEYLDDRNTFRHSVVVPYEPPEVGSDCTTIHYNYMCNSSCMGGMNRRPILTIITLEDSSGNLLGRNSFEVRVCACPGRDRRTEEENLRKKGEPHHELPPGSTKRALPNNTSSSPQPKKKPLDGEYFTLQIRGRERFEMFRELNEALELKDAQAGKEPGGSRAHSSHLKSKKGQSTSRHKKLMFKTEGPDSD

Assay [14] is described as follows: BSK_3C_TissueFactor: BioMAP Diversity Plus: 3C Assay for Tissue Factor Biomarker Activity (AID 2282997). As to conditions: BioMAP 3C HUVEC, tissue factor biomarker readout; actives raise or lower the signal. The gist of the method: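 Cells used were primary human umbilical vein endothelial cells. They were dosed with chemical, and after 24 h Tissue Factor was quantified by ELISA. Curves were fitted bidirectionally with DMSO as baseline.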

A short description of assay [15]: BSK_3C_uPAR: BioMAP Diversity Plus: 3C Assay for Urokinase-type plasminogen activator receptor (uPAR) Biomarker Activity (AID 2282998). To be noted: BioMAP 3C HUVEC, uPAR biomarker ELISA; actives raise or lower the signal. The gist of the method:
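Cell-surface uPAR on HUVEC (3C system) read by ELISA at 24 h post-treatment, with DMSO as baseline and fitting in both directions. Parallel cultures stained with SRB to flag overt cytotoxicity.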
Background: ELISA stands for enzyme-linked immunosorbent assay.

Assay [16] can be described thus: BSK_3C_VCAM1: BioMAP Diversity Plus: 3C Assay for Vascular cell adhesion molecule 1 (VCAM1) Biomarker Activity (AID 2282999). As to conditions: BioMAP 3C HUVEC, VCAM1 ELISA, cytokine-stimulated; actives raise or lower the signal. The gist of the method: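 HUVEC primary cells, 24 h compound exposure; VCAM-1 by ELISA; gain/loss of signal fitted bidirectionally vs DMSO baseline.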

For assay [17], the target named is Glucocorticoid receptor (Homo sapiens) (UniProt P04150). Put plainly: ATG_GR_TRANS: Attagene TRANS-FACTORIAL HepG2 Assay for human Glucocorticoid Receptor (GR) (AID 2282978; active = hit-call score of the fitted dose curve at least 0.9, where 1 is the maximum;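 note: activators score as hits since higher reporter transcript over DMSO is fitted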). To be noted: HepG2 Attagene TRANS GR reporter, mRNA transcription. In outline: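 In this trans-factorial format, exogenous NR-GAL4 chimeric proteins in transfected HepG2 cells regulate GAL4-UAS reporter transcription. After 24 h treatment, reporter mRNA induction relative to DMSO is read by RT-PCR and capillary electrophoresis.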
Sequence of Glucocorticoid receptor (Homo sapiens) (P04150 whole entry, looked up, the tested form may be a part): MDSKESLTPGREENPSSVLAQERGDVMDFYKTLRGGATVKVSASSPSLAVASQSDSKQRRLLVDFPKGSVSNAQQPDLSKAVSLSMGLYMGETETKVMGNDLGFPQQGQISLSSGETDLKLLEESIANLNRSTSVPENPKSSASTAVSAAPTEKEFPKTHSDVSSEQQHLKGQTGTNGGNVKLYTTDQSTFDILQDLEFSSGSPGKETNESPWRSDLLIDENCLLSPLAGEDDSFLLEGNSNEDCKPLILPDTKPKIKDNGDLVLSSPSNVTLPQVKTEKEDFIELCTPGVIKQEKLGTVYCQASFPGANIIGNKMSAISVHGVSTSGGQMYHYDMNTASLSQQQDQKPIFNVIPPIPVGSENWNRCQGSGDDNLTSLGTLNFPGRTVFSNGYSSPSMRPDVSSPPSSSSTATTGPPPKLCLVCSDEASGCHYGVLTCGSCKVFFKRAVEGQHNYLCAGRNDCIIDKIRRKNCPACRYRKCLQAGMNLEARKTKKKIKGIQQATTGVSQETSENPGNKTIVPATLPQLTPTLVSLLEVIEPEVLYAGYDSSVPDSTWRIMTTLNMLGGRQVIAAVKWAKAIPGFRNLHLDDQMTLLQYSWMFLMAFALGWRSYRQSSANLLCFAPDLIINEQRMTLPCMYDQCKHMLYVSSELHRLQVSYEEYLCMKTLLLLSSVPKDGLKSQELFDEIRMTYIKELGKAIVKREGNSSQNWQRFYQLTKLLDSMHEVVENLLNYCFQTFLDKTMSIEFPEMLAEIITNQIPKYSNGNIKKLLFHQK

Assay [18] deals with Hepatocyte nuclear factor 4-alpha (Homo sapiens) (UniProt P41235). Description: ATG_HNF4a_TRANS: Attagene TRANS-FACTORIAL HepG2 Assay for human Hepatocyte Nuclear Factor 4 alpha (HNF4a) (AID 2282982; active = hit-call score of the fitted dose curve at least 0.9, where 1 is the maximum). As to conditions: HepG2 HNF4a transactivation reporter, mRNA readout. The gist of the method: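 Transient MRTU transfection of HepG2, 24 h dosing. Readout: reporter mRNA via RT-PCR + capillary electrophoresis, fluorescence; activity fit upward relative to DMSO control.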
Sequence of Hepatocyte nuclear factor 4-alpha (Homo sapiens) (P41235 whole entry, looked up): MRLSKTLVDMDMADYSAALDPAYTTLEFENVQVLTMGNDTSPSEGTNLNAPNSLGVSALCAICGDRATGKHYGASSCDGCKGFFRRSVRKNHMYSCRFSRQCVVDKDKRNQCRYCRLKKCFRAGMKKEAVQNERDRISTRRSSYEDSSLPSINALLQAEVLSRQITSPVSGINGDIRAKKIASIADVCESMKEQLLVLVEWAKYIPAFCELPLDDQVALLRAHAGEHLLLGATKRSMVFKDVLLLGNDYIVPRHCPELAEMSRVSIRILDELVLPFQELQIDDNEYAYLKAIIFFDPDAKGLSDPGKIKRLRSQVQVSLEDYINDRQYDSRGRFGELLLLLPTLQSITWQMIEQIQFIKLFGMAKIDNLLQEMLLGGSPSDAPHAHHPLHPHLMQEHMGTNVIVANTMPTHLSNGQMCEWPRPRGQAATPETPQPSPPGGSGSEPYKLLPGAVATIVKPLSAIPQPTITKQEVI

Assay [19] in a line: ATG_M_32_TRANS: Attagene TRANS-FACTORIAL HepG2 Assay for M32 Transcription Factor (Internal Marker) (AID 2282984; active = hit-call score of the fitted dose curve at least 0.9, where 1 is the maximum;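 note: transcript level of a background control reporter unit measured by RT-PCR and capillary electrophoresis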). As to conditions: HepG2 Attagene TRANS M32 internal marker reporter. The gist of the method: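 Read-out: fluorescent reporter cDNA fragments resolved by capillary electrophoresis after RT-PCR of total RNA. Transfected HepG2 cells were exposed to chemical for 24 h. Activity scored in the positive direction relative to DMSO.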

For assay [20], the target named is Bile acid receptor (Homo sapiens) (UniProt Q96RI1). Put plainly: ATG_FXR_TRANS: Attagene TRANS-FACTORIAL HepG2 Assay for Farnesoid X Receptor (FXR) (AID 2282979; active = hit-call score of the fitted dose curve at least 0.9, where 1 is the maximum;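 note: hits raise reporter mRNA above DMSO so AC50 marks FXR activation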). As to conditions: HepG2 Attagene TRANS FXR-GAL4 reporter transcription. The gist of the method:
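Chimeric FXR-GAL4 activity in transiently transfected human HepG2 liver cells is scored as induction of reporter mRNA after 24 h of dosing. Detection uses RT-PCR with fluorescent labelling and capillary electrophoresis, with DMSO serving as baseline.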

Sequence of Oxysterols receptor LXR-beta (Homo sapiens) (P55055 whole entry, looked up, the tested form may be a part): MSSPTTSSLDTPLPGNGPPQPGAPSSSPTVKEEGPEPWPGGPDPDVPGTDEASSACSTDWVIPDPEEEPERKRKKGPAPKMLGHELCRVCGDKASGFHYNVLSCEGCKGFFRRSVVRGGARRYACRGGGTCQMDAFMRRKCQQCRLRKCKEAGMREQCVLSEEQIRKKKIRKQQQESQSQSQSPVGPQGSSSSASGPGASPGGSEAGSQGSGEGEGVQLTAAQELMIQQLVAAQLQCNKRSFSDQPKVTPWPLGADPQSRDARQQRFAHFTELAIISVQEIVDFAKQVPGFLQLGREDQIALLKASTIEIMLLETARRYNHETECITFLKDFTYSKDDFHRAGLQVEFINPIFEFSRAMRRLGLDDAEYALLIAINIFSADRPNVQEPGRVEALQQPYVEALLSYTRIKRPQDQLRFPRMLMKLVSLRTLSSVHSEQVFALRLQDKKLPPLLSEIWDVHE
Sequence of Nuclear respiratory factor 1 (Homo sapiens) (Q16656 whole entry, looked up, the tested form may be a part): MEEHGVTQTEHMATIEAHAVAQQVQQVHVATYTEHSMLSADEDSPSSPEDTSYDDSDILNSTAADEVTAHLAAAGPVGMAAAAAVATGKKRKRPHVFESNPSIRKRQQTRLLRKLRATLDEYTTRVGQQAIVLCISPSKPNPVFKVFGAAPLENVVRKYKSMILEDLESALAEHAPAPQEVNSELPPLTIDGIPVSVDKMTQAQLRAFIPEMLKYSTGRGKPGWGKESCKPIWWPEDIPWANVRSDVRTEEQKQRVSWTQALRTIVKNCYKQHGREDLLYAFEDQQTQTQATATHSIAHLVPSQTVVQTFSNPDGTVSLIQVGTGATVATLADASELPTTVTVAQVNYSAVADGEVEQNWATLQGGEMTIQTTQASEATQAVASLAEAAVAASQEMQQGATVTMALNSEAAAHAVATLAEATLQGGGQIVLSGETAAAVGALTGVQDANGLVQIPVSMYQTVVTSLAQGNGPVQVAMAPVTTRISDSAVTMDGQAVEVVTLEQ
Sequence of Transcriptional activator Myb (Homo sapiens) (P10242 whole entry, looked up): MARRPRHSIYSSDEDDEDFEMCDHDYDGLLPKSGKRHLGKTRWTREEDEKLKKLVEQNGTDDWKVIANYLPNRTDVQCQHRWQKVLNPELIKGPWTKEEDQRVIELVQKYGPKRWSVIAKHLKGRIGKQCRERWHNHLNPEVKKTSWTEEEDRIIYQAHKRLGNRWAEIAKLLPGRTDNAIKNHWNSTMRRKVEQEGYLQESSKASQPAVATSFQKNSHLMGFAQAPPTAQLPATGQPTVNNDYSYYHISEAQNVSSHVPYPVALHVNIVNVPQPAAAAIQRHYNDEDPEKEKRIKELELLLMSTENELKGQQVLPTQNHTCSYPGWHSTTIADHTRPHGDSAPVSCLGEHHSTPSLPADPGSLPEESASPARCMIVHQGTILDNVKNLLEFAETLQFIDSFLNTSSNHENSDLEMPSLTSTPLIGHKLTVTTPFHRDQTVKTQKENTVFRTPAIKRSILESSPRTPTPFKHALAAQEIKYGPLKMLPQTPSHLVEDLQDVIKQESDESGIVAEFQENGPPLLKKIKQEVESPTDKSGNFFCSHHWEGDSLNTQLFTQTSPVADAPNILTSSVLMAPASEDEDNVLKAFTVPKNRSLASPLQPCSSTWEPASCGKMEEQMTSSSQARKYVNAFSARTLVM
Sequence of Myc proto-oncogene protein (Homo sapiens) (P01106 whole entry, looked up): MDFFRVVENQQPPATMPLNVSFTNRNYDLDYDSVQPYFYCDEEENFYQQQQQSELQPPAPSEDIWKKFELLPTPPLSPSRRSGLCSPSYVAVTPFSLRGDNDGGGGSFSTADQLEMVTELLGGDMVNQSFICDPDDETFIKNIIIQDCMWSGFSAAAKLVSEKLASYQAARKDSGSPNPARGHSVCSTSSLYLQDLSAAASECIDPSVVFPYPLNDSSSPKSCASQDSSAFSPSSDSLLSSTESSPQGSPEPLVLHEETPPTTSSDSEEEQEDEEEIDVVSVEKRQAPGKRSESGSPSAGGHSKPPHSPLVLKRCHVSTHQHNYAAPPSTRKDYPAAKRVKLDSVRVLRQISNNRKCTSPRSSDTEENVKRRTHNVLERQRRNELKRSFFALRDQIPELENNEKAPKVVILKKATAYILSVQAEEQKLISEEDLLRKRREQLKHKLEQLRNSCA
Sequence of Oxysterols receptor LXR-alpha (Homo sapiens) (Q13133 whole entry, looked up): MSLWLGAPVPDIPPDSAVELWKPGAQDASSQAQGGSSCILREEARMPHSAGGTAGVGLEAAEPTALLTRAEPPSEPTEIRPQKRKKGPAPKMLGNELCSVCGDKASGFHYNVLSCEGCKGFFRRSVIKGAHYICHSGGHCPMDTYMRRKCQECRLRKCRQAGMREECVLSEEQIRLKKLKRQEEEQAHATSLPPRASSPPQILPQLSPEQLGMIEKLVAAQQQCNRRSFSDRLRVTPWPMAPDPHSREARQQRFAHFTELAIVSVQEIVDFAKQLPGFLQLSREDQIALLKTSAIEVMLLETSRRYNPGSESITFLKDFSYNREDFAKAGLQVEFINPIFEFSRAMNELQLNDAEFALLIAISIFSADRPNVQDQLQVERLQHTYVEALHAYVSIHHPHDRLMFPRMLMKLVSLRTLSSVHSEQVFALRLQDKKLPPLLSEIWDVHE

The AC50 is the concentration at which the activity in the assay is half-maximal. `CC(C)NC(=O)N1CC(=O)N(c2cc(Cl)cc(Cl)c2)C1=O`: the call in [1], in [2], in assay [3], in [4], in assay [5] and in assay [6] was inactive. In addition, the molecule was called inactive in assay [7], in [8], in assay [9], in [10], in [12] and in assay [13]. Further, the outcome in assay [14] and in assay [16] was inactive. In addition, the half-maximal activity concentration (AC50) in assay [11] is 7.39 µM (active); in [15], 32.8 µM (active).
With `O=c1n(Cl)c(=O)n(Cl)c(=O)n1Cl`, the call in assay [1], in assay [17], in assay [3], in [4], in [18] and in [5] was inactive. Further, the call in assay [6], in assay [7], in assay [8], in assay [9], in assay [10] and in assay [11] was inactive. In addition, the result in assay [12], in assay [13], in [14], in assay [15] and in assay [16] was inactive.
Turning to `CCOP(=O)(OCC)Oc1nc(Cl)c(Cl)cc1Cl`, the molecule was classed as inactive in [1], in [17], in [3], in assay [4], in [19] and in [5]. For the same molecule, the molecule was classed as inactive in assay [6], in assay [7], in assay [8], in [9], in [10] and in [13]. Further, the result in assay [14] and in assay [16] was inactive. Also, the concentration at half-maximal activity (AC50) in assay [11] was 33.4 µM (active); in [12], 50 µM (active); in [15], 20 µM (active).
For the molecule `CC1(C)C(C(=O)OC(C#N)c2cccc(Oc3ccccc3)c2)C1(C)C` (centres undefined), the outcome in assay [1], in [20], in [4], in [18], in assay [5] and in assay [6] was inactive. Further, the call in assay [7], in [8], in [9], in [10], in assay [12] and in assay [13] was inactive. The outcome in assay [14], in assay [15] and in [16] was inactive. Moreover, the AC50 in [11] was 0.913 µM (active).
With `CSC(=O)c1c(C(F)F)nc(C(F)(F)F)c(C(=O)SC)c1CC(C)C`, the molecule was called inactive in [1], in [2], in assay [17], in assay [18], in assay [6] and in assay [7]. Also, the molecule was classed as inactive in [8], in [9], in [11], in assay [12], in assay [13] and in assay [14]. Moreover, the outcome in [16] was inactive. The concentration at half-maximal activity (AC50) in assay [5] was 13.5 µM (active); in assay [15], 32.6 µM (active).
Turning to `COc1cc(Cl)c(OC)cc1Cl`, the molecule was called inactive in assay [1], in assay [17], in assay [3], in assay [4], in [18] and in [6]. For the same molecule, the molecule was called inactive in assay [7], in assay [8], in assay [9], in assay [10], in assay [11] and in assay [12]. Also, the result in assay [13], in [14], in assay [15] and in assay [16] was inactive.
Regarding `CC(C)Oc1cccc(NC(=O)c2ccccc2C(F)(F)F)c1`, the molecule was classed as inactive in assay [1], in assay [17], in assay [3], in assay [4], in [18] and in [5]. For the same molecule, the outcome in assay [6], in assay [7], in assay [8], in assay [9], in assay [10] and in assay [13] was inactive. Also, the outcome in assay [14], in [15] and in assay [16] was inactive. Also, the concentration at half-maximal activity (AC50) in [11] was 6.33 µM (active); in assay [12], 11.7 µM (active).

(Values after PubChem BioAssay (EPA / NIEHS).)
